Test results published in PubChem BioAssay.
Values without a mark were called inactive. A call without a number means that no potency is given here. For part of these data: Potency and affinity values are given separately. Calls of active or inactive are those of the source. Unless noted, the rule behind the calls is not given here.

Tests used:
[1] = antimalarial activity against Dd2 strain (AID 2302;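 active = growth inhibition above 50% at the single 2 µM test dose, taken to imply half-maximal potency below 2 µM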); settings: P. falciparum Dd2 in RBCs, LDH growth readout, 72 h; at 2 µM; stronger effect = higher value
[2] = human hepatoma cell viability loss – ATP luminescence, cytotoxicity control for P. falciparum antimalarial project, primary screen (AID 2303;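 active = inhibition above 50%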); settings: HepG2 viability, 24-48 h, at 10 µM, stronger effect = higher value
[3] = biological target: L-lactate dehydrogenase (Plasmodium falciparum (isolate CDC / Honduras)) (UniProt Q27743); assay: PfLDH activity inhibition – cell lysate, 3D7 strain, counter-screen for P. falciparum growth inhibition project (AID 2304); settings: P. falciparum 3D7 crude extract, LDH APAD/NBT absorbance; at 2 µM; stronger effect = higher value
L-lactate dehydrogenase (Plasmodium falciparum (isolate CDC / Honduras)), sequence (Q27743 whole entry, looked up): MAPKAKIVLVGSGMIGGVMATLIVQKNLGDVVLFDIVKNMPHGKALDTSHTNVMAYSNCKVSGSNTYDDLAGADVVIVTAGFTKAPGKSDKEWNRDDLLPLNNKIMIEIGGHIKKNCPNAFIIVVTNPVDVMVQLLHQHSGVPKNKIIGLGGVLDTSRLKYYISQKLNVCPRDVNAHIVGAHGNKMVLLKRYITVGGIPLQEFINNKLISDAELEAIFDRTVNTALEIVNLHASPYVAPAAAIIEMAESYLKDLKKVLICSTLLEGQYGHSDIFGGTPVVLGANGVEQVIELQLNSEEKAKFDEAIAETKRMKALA

[4] = inhibition of 3D7 malaria parasite growth – strain 3D7 (AID 2306); settings: P. falciparum 3D7 erythrocytic growth, LDH absorbance, 72 h; at 2 µM; stronger effect = higher value
[5] = biological target: Calcium-dependent protein kinase 1 (Plasmodium falciparum (isolate 3D7)) (UniProt P62344); assay: PfCDPK1 kinase inhibitors, biochemical, TCAMS library (AID 1159585; cut-off not given, nearly all actives have IC50 up to about 0.98 µM;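 note: inhibitors leave more ATP so luminescence rises with inhibition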); settings: recombinant PfCDPK1, Kinase-Glo ATP depletion luminescence
Calcium-dependent protein kinase 1 (Plasmodium falciparum (isolate 3D7)), sequence (P62344 whole entry, looked up): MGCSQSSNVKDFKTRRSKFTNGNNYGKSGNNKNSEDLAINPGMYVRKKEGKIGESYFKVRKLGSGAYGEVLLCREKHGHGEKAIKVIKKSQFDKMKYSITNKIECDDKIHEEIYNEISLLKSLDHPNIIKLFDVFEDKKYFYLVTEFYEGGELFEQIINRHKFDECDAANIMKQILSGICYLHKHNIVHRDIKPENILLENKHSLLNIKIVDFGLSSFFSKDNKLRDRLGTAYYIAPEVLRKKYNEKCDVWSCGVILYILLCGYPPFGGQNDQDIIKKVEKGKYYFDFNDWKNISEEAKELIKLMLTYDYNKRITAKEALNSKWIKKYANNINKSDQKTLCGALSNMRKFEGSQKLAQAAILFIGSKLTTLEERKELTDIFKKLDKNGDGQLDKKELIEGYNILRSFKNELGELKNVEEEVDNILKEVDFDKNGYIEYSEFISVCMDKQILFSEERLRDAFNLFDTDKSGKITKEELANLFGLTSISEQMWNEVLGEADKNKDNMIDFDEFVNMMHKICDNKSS

[6] = biological target: Plasmodium falciparum protein kinase 6 (PK6, PF3D7_1337100) (UniProt Q8IDW1); assay: PfPK6 kinase inhibitors, biochemical, TCAMS library (AID 1159586); settings: recombinant PfPK6, Kinase-Glo ATP depletion luminescence
Plasmodium falciparum protein kinase 6 (PK6, PF3D7_1337100), sequence (Q8IDW1 1-305): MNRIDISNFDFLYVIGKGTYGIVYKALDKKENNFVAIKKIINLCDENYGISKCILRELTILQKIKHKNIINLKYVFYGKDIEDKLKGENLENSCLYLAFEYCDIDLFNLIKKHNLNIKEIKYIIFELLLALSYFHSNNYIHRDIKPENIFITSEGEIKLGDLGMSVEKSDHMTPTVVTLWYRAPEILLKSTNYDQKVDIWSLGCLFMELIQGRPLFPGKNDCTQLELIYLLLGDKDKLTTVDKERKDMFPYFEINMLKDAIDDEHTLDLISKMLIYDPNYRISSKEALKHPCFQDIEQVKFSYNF

[7] = biological target: Protein kinase 7 (PK7), Plasmodium falciparum 3D7 (PF3D7_0213400) (UniProt Q7YTF7); assay: inhibition of Plasmodium PK7 catalytic activity – biochemical, TCAMS antimalarial set, Kinase-Glo luminescence (AID 1159587); settings: recombinant PfPK7, Kinase-Glo ATP depletion luminescence
Protein kinase 7 (PK7), Plasmodium falciparum 3D7 (PF3D7_0213400), sequence (Q7YTF7 1-343): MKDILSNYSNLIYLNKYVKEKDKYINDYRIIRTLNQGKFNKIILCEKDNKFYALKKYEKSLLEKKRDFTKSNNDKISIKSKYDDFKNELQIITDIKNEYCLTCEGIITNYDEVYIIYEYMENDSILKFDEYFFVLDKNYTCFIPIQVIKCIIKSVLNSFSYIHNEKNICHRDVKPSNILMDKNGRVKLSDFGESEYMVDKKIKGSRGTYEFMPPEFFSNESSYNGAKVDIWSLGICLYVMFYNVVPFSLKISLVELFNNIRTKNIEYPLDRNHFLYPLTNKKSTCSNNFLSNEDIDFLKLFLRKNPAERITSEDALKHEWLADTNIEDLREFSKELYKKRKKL

[8] = biological target: Calcium-dependent protein kinase 4 (Plasmodium falciparum (isolate 3D7)) (UniProt Q8IBS5); assay: PfCDPK4 kinase inhibitors, biochemical, TCAMS library (AID 1159588; cut-off not given, nearly all actives have IC50 up to about 0.91 µM); settings: recombinant PfCDPK4, Kinase-Glo ATP depletion luminescence
Calcium-dependent protein kinase 4 (Plasmodium falciparum (isolate 3D7)), sequence (Q8IBS5 whole entry, looked up): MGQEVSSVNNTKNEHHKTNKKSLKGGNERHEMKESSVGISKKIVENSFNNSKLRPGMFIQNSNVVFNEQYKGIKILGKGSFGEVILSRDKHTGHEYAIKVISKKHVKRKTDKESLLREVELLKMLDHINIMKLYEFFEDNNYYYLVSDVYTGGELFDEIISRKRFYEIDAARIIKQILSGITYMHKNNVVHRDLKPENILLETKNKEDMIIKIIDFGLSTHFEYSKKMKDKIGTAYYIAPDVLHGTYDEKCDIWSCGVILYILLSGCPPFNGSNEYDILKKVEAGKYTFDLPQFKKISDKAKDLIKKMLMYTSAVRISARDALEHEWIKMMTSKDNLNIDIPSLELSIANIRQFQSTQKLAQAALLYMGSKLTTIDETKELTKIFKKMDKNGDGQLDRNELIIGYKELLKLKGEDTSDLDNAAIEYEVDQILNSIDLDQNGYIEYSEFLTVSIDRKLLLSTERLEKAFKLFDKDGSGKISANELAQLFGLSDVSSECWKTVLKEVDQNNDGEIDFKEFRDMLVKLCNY

| SMILES | growth inhibition [1] | inhibition [2] | inhibition [3] [%] | growth inhibition [4] | outcome [5] | outcome [6] | outcome [7] | outcome [8] |
| --- | --- | --- | --- | --- | --- | --- | --- | --- |
| CS(=O)(=O)CCNCc1ccc(-c2cc3c(Nc4ccc(OCc5cccc(F)c5)c(Cl)c4)ncnc3s2)[nH]1 | 95% (active) | 5% | 2 | 99% (active) | inactive | inactive | inactive | inactive |
| Cc1cnn(-c2cccc(C(=O)NC3CCC(CCN4CCc5ccc(C#N)cc5CC4)CC3)c2)c1 (configuration not stated) | 48% | 24% | -9 | 94% (active) | inactive | inactive | inactive | inactive |
| O=C(Nc1cccc(Cl)c1Cl)Nc1ccnc2ccccc12 | 47% | 31% | 4 | 100% (active) | inactive | inactive | inactive | inactive |
| COc1ccc(Cl)cc1N1CCN(CCCNC(=O)c2ccc(-c3nc4cc(Cl)c(F)cc4[nH]3)c(F)c2)CC1 | 91% (active) | 21% | 5 | 101% (active) | inactive | inactive | inactive | inactive |
| COc1cc(OC)cc(-c2nn(-c3ccc([N+](=O)[O-])cc3Cl)c(=S)n2Cc2ccco2)c1 | 100% (active) | 15% | 2 | 101% (active) | inactive | inactive | inactive | inactive |
| CCOc1ccc(C2CCN(CCCCNC(=O)c3ccc(NC(=O)c4ccc(Cl)cc4)cc3)CC2)c(Cl)c1 | 96% (active) | 32% | -2 | 101% (active) | inactive | inactive | inactive | inactive |
| Nc1nc(N)c2cc(CNc3ccc(Cl)c(Cl)c3)ccc2n1 | 55% (active) | 62% (active) | 5 | 93% (active) | inactive | inactive | inactive | inactive |
| O=C(Nc1cccc(C(F)(F)F)c1)NC1CCN(c2ccnc3ccccc23)C1 (configuration not stated) | 69% (active) | 23% | -2 | 101% (active) | inactive | inactive | inactive | inactive |
| CC(C)(C)c1ccc(NC(=O)c2cccc(CN3CCCN(Cc4cccc(Cl)c4)CC3)c2)cc1 | 30% | 61% (active) | 3 | 85% (active) | inactive | inactive | inactive | inactive |
| CN(C)C(=S)N=Nc1c(O)[nH]c2ccc(OC(F)(F)F)cc12 | 52% (active) | 36% | 3 | 93% (active) | inactive | inactive | inactive | inactive |
| COc1ccc2nccc([C@@H](O)CN3CCC(NC(=O)c4cc5c(F)cc(F)cc5[nH]4)CC3)c2n1 | 74% (active) | 32% | -3 | 101% (active) | inactive | inactive | inactive | inactive |
| O=C(Nc1cccc(-c2ccc(NCCCN3CCCC3)nc2)c1)c1ccccc1 | 21% | 22% | 4 | 100% (active) | inactive | inactive | inactive | inactive |
| c1ccc(CNCc2cccc(-c3cccc(-c4nc5ccccc5[nH]4)c3)c2)cc1 | 38% | 12% | -5 | 102% (active) | inactive | inactive | inactive | inactive |
| O=C(NC1CC1)c1ccc(N2CCC(COc3cccc(F)c3)CC2)nc1 | 88% (active) | 0% | 4 | 89% (active) | inactive | inactive | inactive | inactive |
| O=C(NC1CC1)c1cnc(N2CCC(Oc3ccc(Cl)cc3)CC2)c(Cl)c1 | 75% (active) | 12% | -5 | 86% (active) | inactive | inactive | inactive | inactive |
| COc1ccc(Cl)cc1NC(=O)CN(C)C(=O)c1cnn(-c2ccccc2)n1 | 99% (active) | -6% | -2 | 102% (active) | inactive | inactive | inactive | inactive |
| Cc1cc(NN=Cc2ccc(Cl)cc2)c2cc(F)ccc2n1 | 98% (active) | 6% | 2 | 101% (active) | inactive | inactive | inactive | inactive |
| O=S(=O)(NCCN1CCCC1)c1cccc(-c2ccc(CNC3Cc4ccccc4C3)cc2)c1 | 74% (active) | 79% (active) | -4 | 99% (active) | inactive | inactive | inactive | inactive |
| COc1cc(F)c2ncc(C#N)c(CCN3CCC(NCc4ccc5c(c4)OCCO5)CC3)c2c1 | 59% (active) | 5% | -7 | 97% (active) | inactive | inactive | inactive | inactive |
| COc1ccc(CCC(C)N2C[C@@H](N)[C@H](c3cn(C)c4cnccc34)C2)cc1 (some centres not stated) | -4% | 5% | -1 | 98% (active) | inactive | inactive | inactive | inactive |

| SMILES | growth inhibition [1] | inhibition [2] | inhibition [3] [%] | growth inhibition [4] | outcome [5] | outcome [6] | outcome [7] | outcome [8] |
| --- | --- | --- | --- | --- | --- | --- | --- | --- |
| Cc1cc(N[C@@H](CC(C)C)C(=O)NCCc2ccccc2)nc(NCCc2cccs2)n1 | 16% | 0% | -3 | 89% (active) | inactive | inactive | inactive | inactive |
| Cc1c(Cn2ncc(N3C[C@@H](C)N[C@@H](C)C3)c(Cl)c2=O)cccc1NC(=O)Nc1ccc(-c2ccccc2)cc1 | 35% | 97% (active) | -6 | 97% (active) | inactive | inactive | inactive | inactive |
| Cn1nccc1C(=O)NCCNCc1ccc(-c2cccc(-c3nc4ccccc4[nH]3)c2)cc1 | 87% (active) | 35% | 2 | 101% (active) | inactive | inactive | inactive | inactive |
| COc1cc(F)c2ncc(Cl)c(CCN3CCC(NCc4cc5c(cn4)OCCO5)CC3)c2c1 | 57% (active) | 2% | -1 | 89% (active) | inactive | inactive | inactive | inactive |
| O=C(/C=C/c1ccc(Cl)c(Cl)c1)NCCCCCN1CCC(NC(=S)Nc2ccc(Cl)cc2)CC1 | 41% | 62% (active) | -1 | 99% (active) | inactive | inactive | inactive | inactive |
| Oc1ccc(Cl)cc1-c1cc(C(F)(F)F)nc(-c2ccccc2)n1 | 92% (active) | 20% | 3 | 99% (active) | inactive | inactive | inactive | inactive |
| O=C(/C=C/c1ccc(Cl)c(Cl)c1)N1CCC(CN2CCC(c3c[nH]c4ncccc34)CC2)CC1 | 20% | 38% | -1 | 84% (active) | inactive | inactive | inactive | inactive |
| CCC(C(=O)Nc1ccccc1)n1nc(-c2ccc(C)c(S(=O)(=O)N3CCCCC3)c2)ccc1=O (configuration not stated) | 67% (active) | -2% | 4 | 85% (active) | inactive | inactive | inactive | inactive |
| CCOc1ccc2nc(C)cc(NN=Cc3cccc(F)c3)c2c1 | 23% | -3% | 0 | 100% (active) | inactive | inactive | inactive | inactive |
| Cc1ccc(CNC(=O)c2cc3c(=O)n4ccccc4nc3n(CCCN3CCOCC3)c2=N)cc1 | 5% | 21% | -3 | 92% (active) | inactive | inactive | inactive | inactive |
| CC(C)(C)CC(=O)Nc1ccc(Nc2cc(-c3ccncc3)cc3ncc(C(N)=O)cc23)cc1 | 85% (active) | 5% | 7 | 97% (active) | inactive | inactive | inactive | inactive |
| c1ccc2sc(Sc3ncnc4sccc34)nc2c1 | 100% (active) | 7% | 2 | 100% (active) | inactive | inactive | inactive | inactive |
| NC(=O)c1cccc(-n2ccc3cc(CNC4Cc5ccccc5C4)ccc32)c1 | 7% | 17% | -1 | 88% (active) | inactive | inactive | inactive | inactive |
| CCC(C(=O)Nc1cc(=O)[nH]c2nc(-c3ccco3)nn12)c1ccccc1 (configuration not stated) | 68% (active) | 2% | -1 | 87% (active) | inactive | inactive | inactive | inactive |
| COc1cccc(-c2cnc(N)c(-c3nc4ccc(C(F)(F)F)cc4[nH]3)c2)c1 | 30% | 5% | -4 | 99% (active) | inactive | inactive | inactive | inactive |
| Cc1nc(N)nc(N)c1-c1ccc(Br)cc1 | 1% | 46% | 3 | 98% (active) | inactive | inactive | inactive | inactive |
| Cc1cnc(CN(Cc2ccc(-c3ccc(CNCCc4ccc(S(C)(=O)=O)cc4)cn3)cc2)C(=O)c2nn(-c3ccccc3)nc2C)cn1 | 21% | 11% | 0 | 84% (active) | inactive | inactive | inactive | inactive |
| CCOc1ccc2c(NN=Cc3ccc(F)cc3)cc(C)nc2c1 | 99% (active) | 22% | -3 | 101% (active) | inactive | inactive | inactive | inactive |
| CNCCNCc1ccc(-c2ccc(-c3nc4ccc(F)cc4[nH]3)s2)cc1 | 55% (active) | 22% | 2 | 99% (active) | inactive | inactive | inactive | inactive |
